Compound activity (PubChem)
Cardio protect: modulators protecting cardiomyocytes from myocardial damage; H9c2 cardiomyocytes, H2O2 injury protection, ATPLite, 2 h; protection from H2O2 cell death, % at 20 µM; actives 0.63% (n = 360,000); AID 588492;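 active = compounds giving at least 50% protection of heart cells from peroxide-induced death in the single-dose screen, raw or plate-pattern-corrected value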;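 note: 0% = DMSO wells with peroxide and 100% = DMSO wells without peroxide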
aDG glyco up: increases alpha dystroglycan glycosylation. AID 624168. actives 0.22% (n = 360,000). Pro5-aDG cells, alpha-DG glycosylation AlphaScreen (IIH6); 0% Pro5, 100% B10-LARGE cell signal. activation, % at 10 µM;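 active = activation of at least 8% versus controls, or a plate z-score of at least 8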;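 note: Pro5 are CHO cells carrying HIG-tagged alpha-DG that lacks glycosylation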
Glyco luc inh: N-linked glycosylation inhibition; actives 0.23% (n = 360,000); reporter increase, % at 12.5 µM; D54 ERlucT glycosylation luciferase reporter, 24 h; percent of 100 nM tunicamycin response;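 active = mean luciferase reporter signal, scaled so untreated is 0 and the glycosylation-blocking control 100, at or above a set limit in every replicate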;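 note: luciferase carries N-glycosylation sites so blocking glycosylation raises the light; 0% = median of neutral control wells and 100% = median of 100 nM tunicamycin wells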
ARNT TACC3 PPI: disrupts binding between human ARNT and TACC3. AlphaScreen His-ARNT PAS-B/GST-TACC3 binding, luminescence; TACC3 fragment carries E629A point mutation. inhibition, % at 9.99 µM. actives 0.66% (n = 390,000);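 active = mean inhibition of replicates at least 50% and at least half of replicates each reaching 50%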;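 note: 0% = complete ARNT plus TACC3 wells and 100% = ARNT alone without TACC3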
Vif imaging: blocks HIV Vif function | inhibition, % at 7.49 µM | HEK293T cells, Vif self-association by quenched fluorescence, imaging, 24 h | actives 0.35% (n = 340,000); in the data active = inhibition above about 50%, passing the limit was not always enough
AlphaScreen ctr: interferes with AlphaScreen signal, flagging false ARNT-TACC3 hits; shares compounds with ARNT TACC3 PPI; His-ARNT PASB-GST AlphaScreen artifact counter-screen, luminescence; AC50, µM (doses to about 68 µM), for the others: top-dose activity change, negative = signal decrease; actives 50% (n = 1,200); AID 651705;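 active = every separate test run was called active for a drop in luminescence, with AC50 within twice the top valid dose, actives reach about 71 µM in these data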
An asterisk follows results filed as active; u = inconclusive; x = no result shown; + = active, no number; [ ] = another dose, or the depositor's remark. In the library only some 1.7% were active in any assay of this set; here they are far more common.

SMILES	Cardio protect	aDG glyco up	Glyco luc inh	ARNT TACC3 PPI	Vif imaging	AlphaScreen ctr
Nc1nc(-c2ccccn2)nc(N)c1Cc1ccccc1F	-23	2	0	67*	7	22µM*
Cc1ccccc1Nc1nc(N)nc(CN(C)c2ccccc2)n1	10	0	6	40	x	x
CN(C)S(=O)(=O)c1cccc(NC(=O)CSc2cccc3cccnc23)c1	-7	0	11	65*	1	12µM*
O=c1c2ccccc2c(C=Nc2ccc(S(=O)(=O)N3CCCCC3)cc2)c(O)n1-c1ccc(Cl)cn1	-2	-1	-1	7	-2	x
CN1[C@@H]2Cn3c(ccc(-c4cccc(F)c4)c3=O)[C@H]1[C@@H](C(=O)Nc1nccs1)[C@@H]2CO	x	x	x	3	x	x
COc1ccc(Cc2nnc(NC(=O)c3cccc(C)c3)s2)cc1	7	0	2	-11	-1	x
CN1c2ccc(Br)cc2[C@@H]2[C@@H](CCN2S(=O)(=O)c2ccccc2)[C@H]1CO	x	x	x	-2	x	x
Oc1cc(NCc2ccc(F)cc2)cc2cccnc12	-15	2	16	60*	-4	30µM*
O=C(N[C@H]1CC[C@@H](CCn2cc(-c3ccccn3)nn2)O[C@H]1CO)c1ccncc1	x	x	x	65*	x	31µM*
Cc1[nH]n(-c2ccc(Br)cc2)c(=O)c1/C=N/NC(=O)c1ccccc1	-7	0	-9	27	8	x
C[C@@H]1CN([C@@H](C)CO)C(=O)Cc2cc(NC(=O)Nc3ccc4c(c3)OCO4)ccc2O[C@@H]1CN(C)CC1CC1	x	x	x	3	x	x
CO[C@H]1CN(C)C(=O)c2ccc(NC(=O)C3CCCC3)cc2OC[C@H](C)N(CC2CC2)C[C@H]1C	x	x	x	-4	x	x
COc1cccc(C(=O)Oc2c(CN3CCOCC3)cc(Cl)c3cccnc23)c1	38	0	-16	78*	17	58µM*
COc1cc(/C=N/n2c(-c3ccccc3)n[nH]c2=S)ccc1O	4	0	-3	-1	-2	x
O=C(O)c1c[nH]c2c([N+](=O)[O-])cccc2c1=O	3	0	-2	49*	-1	-5%
CC(Oc1cccc(Cl)c1)C(=O)Nc1nc(-c2ccccn2)cs1 (configuration not stated)	50*	3	0	53*	-1	-18%
CC(C)C1Cc2c(sc3ncnc(NN)c23)CO1 (configuration not stated)	19	0	1	61*	4	17µM*
c1ccc(-c2nnc(-c3ccccn3)nc2NCCCN2CCOCC2)cc1	x	x	x	x	x	1.1µM*
CN1CCN(C(=O)C[C@H]2CC[C@@H]3[C@H](COC[C@@H](O)CN3C(=O)Nc3cc(Cl)cc(Cl)c3)O2)CC1	x	x	x	-32	x	x
CC(OC(=O)Cc1c(F)cccc1Cl)C(=O)NC1(C#N)CCCCC1 (configuration not stated)	12	0	1	+	x	-8%
COc1ccc(NC(=O)Nc2ccc3c(c2)[C@@H]2C[C@H](CC(=O)O)O[C@@H](CO)[C@@H]2O3)cc1	x	x	x	2	x	x
Oc1ccc(C2=Nn3c(nnc3-c3ccco3)SC2)cc1O	69*	0	6	70*	u	-35%
Cc1ccc(N2CCN(C(=O)CCc3nc4ccccc4[nH]3)CC2)c(C)c1	-15	0	3	0	2	x
Cc1ccc(NC(=O)CN(C)C(=O)COc2cccc3cccnc23)cc1	5	0	5	58*	-3	-17%
Cc1nc2ncccn2c1-c1csc(Nc2ccc(O)cc2)n1	20	0	14	68*	7	22µM*
SMILES	Cardio protect	aDG glyco up	Glyco luc inh	ARNT TACC3 PPI	Vif imaging	AlphaScreen ctr
Cc1cccc(OCc2nc(-c3ccccn3)n[nH]2)c1	26	1	1	67*	3	35µM*
C[n+]1c(-c2ccccc2)cc2c(=Cc3ccccc3)c3ccccc3n21	-15	1	14	24	-16	x
O=C(C[C@@H]1CC[C@@H](NC(=O)c2ccccc2)[C@H](CO)O1)Nc1ccc(-c2ccccc2)cc1	x	x	x	54*	x	-8%[42 µM]
COCCNC(=O)C[C@@H]1C[C@H]2c3cc(NC(=O)C4CCOCC4)ccc3O[C@H]2[C@H](CO)O1	x	x	x	+	x	-7%[38 µM]
Cc1noc(C)c1NC(=O)Nc1ccc2c(c1)C(=O)N([C@H](C)CO)C[C@H](C)[C@H](CN(C)C)OCCCC[C@@H](C)O2	x	x	x	1	x	x
COc1cc2c(cc1OC)-c1cc(Nc3ccccc3C)nc(=O)n1CC2	8	0	2	23	-1	x
CCOC(=O)c1[nH]c(C)c(C(=O)Nc2ccccc2C)c1C	-7	0	19	-2	30	x
O=C(NN=C1CCCC1)c1ccc(O)cc1O	-2	0	1	48*	6	-6%
COc1cc2c(cc1OC)-c1cc(Nc3cccc(C)c3)nc(=O)n1CC2	13	0	3	53*	-6	0%
CC=Cc1ccc2n(c1=O)C[C@H]1[C@H](CO)[C@@H](C(=O)N3CCc4ccccc4C3)[C@@H]2N1CC (mixture of isomers)	x	x	x	3	x	x
O=S(=O)(N[C@@H]1CC[C@H](CCn2cc(-c3ccccn3)nn2)O[C@@H]1CO)c1cccc(Cl)c1	x	x	x	66*	x	31µM*
O=C(Nc1ccccc1C(=O)Nc1ccccc1C(=O)O)c1ccccc1	-8	0	-3	74*	-12	26µM*
Cc1noc(C)c1NC(=O)N[C@@H]1C=C[C@H](CC(=O)N2CCN(C)CC2)O[C@@H]1CO	x	x	x	-5	x	x
CCOc1cc2c(C#N)c(N(CC)CC)nc(N)c2c(N)n1	6	0	4	5	-6	x
C[C@@H]1CN([C@@H](C)CO)C(=O)c2cccc(NS(=O)(=O)c3ccccc3)c2O[C@@H]1CN(C)Cc1ccc2c(c1)OCO2	x	x	x	-1	x	x
CC(=O)N1CCCCN2[C@H](C1)[C@H](c1ccc(-c3cccc(C)c3)cc1)[C@@H]2CO	x	x	x	-5	x	x
Nc1ncnc(Oc2cccc3cccnc23)c1[N+](=O)[O-]	3	1	1	51*	0	-29%
O=C(CSc1nc2ccccc2c(=O)[nH]1)c1cccs1	33	0	1	6	-12	x
O=C(Nc1nc(-c2ccccn2)cs1)c1ccc(Cl)s1	31	2	-7	59*	-23	28µM*
COc1ccc(CC(=O)O)cc1O	4	0	1	2	-2	x
Cc1cccc(S(=O)(=O)N[C@@H]2CC[C@@H](CCn3cc(-c4ccccn4)nn3)O[C@@H]2CO)c1	x	x	x	98*	x	-36%[38 µM]
N#Cc1c2ccc(OCC(=O)NCc3ccco3)cc2n2ccccc12	9	0	0	-3	18	x
C[C@@H]1CN([C@H](C)CO)C(=O)Cc2cc(NC(=O)Nc3ccc(C(F)(F)F)cc3)ccc2O[C@@H]1CN(C)Cc1ccc(-c2ccccc2)cc1	x	x	x	6	x	x
